According to the supplement of paper PMC10849652:
Targets with a hit are over-represented here; the source holds about 8,800 in all. About 0.5% of all pairs of compound and target were hits.

Legend:
Assay in all cases: log2 fold change, soluble protein after heating vs DMSO (PISA); higher = thermal stabilisation; K562 lysate, 10 uM; active = over 0.2 and 3.5 SD of the protein, either way, in both replicates (recomputed)
[1] = compound: C1=CC=C(C=C1)[C@H](COC2=CC3=C(C=C2)NC(=O)N3)NC(=O)C4=CC=CN(C4=O)CC5=CC(=C(C=C5)F)F
In short: (§1)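 Thermal stability, expressed as log-two fold change relative to solvent controls, is given from duplicates. Crude K562 extract in PBS pH 7.4 with 1 mM MgCl2, at 1 mg/mL protein, was treated with 10 μM compound for 30 min and heated in aliquots for 3 min across 48°C-58°C. After pooling, adjustment to 0.5% NP-40 at 4°C and centrifugation at 21,000xg for 90 min, supernatant protein was measured by TMTpro 16plex LC-MS/MS with channel sums equalised.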

[2] = compound: CC1=C(SC2=C1C(=N[C@H](C3=NN=C(N32)C)CC(=O)N)C4=CC=C(C=C4)Cl)C
In short: as §1

[3] = compound: CC1=C2C(=CC=C1)N=C(N(C2=O)C3=CC=CC=C3C)CN4C=NC5=C(N=CN=C54)N
In short: as §1

[4] = compound: Cc1sc2c(c1C)C(c1ccc(Cl)cc1)=N[C@@H](CC(=O)OC(C)(C)C)c1nnc(C)n1-2
In short: as §1

[5] = compound: c1ccc([C@@H]2C[C@H]2NC2CCNCC2)cc1
In short: as §1

Measured: log2 fold change

OTUD7B (UniProt Q6GQQ9)
inactive: [1] -0.004 | [2] 0 | [3] -0.001 | [4] -0.02 | [5] 0.035

OSBPL6 isoform 5 (UniProt Q9BZF3)
inactive: [1] 0.014 | [2] -0.023 | [3] 0.02 | [4] 0.023 | [5] -0.087

NIT2 (UniProt Q9NQR4)
Sequence of UniProt Q9NQR4 (Q9NQR4 whole entry, looked up): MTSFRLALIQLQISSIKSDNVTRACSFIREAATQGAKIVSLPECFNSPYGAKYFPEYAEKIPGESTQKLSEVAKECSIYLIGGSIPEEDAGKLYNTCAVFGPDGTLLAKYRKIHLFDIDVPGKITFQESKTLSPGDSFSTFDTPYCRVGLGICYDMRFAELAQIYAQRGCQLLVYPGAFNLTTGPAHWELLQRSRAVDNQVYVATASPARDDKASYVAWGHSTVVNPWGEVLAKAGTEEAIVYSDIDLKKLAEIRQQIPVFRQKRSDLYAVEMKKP
inactive: [1] -0.033 | [2] 0.017 | [3] 0.027 | [4] -0.007 | [5] 0.058

NIPBL (UniProt Q6KC79)
inactive: [1] 0.003 | [2] -0.055 | [3] -0.001 | [4] -0.014 | [5] -0.01

NUMB (UniProt P49757)
inactive: [1] 0.001 | [2] 0.034 | [3] 0.009 | [4] 0.004 | [5] -0.032

NAP1L5 (UniProt Q96NT1)
inactive: [1] 0.082 | [2] -0.023 | [3] -0.028 | [4] -0.082 | [5] 0.304

NUCB2 (UniProt P80303)
inactive: [1] 0.041 | [2] -0.005 | [3] -0.011 | [4] -0.021 | [5] 0.079

NSUN7 (UniProt Q8NE18)
Sequence of UniProt Q8NE18 (Q8NE18 whole entry, looked up): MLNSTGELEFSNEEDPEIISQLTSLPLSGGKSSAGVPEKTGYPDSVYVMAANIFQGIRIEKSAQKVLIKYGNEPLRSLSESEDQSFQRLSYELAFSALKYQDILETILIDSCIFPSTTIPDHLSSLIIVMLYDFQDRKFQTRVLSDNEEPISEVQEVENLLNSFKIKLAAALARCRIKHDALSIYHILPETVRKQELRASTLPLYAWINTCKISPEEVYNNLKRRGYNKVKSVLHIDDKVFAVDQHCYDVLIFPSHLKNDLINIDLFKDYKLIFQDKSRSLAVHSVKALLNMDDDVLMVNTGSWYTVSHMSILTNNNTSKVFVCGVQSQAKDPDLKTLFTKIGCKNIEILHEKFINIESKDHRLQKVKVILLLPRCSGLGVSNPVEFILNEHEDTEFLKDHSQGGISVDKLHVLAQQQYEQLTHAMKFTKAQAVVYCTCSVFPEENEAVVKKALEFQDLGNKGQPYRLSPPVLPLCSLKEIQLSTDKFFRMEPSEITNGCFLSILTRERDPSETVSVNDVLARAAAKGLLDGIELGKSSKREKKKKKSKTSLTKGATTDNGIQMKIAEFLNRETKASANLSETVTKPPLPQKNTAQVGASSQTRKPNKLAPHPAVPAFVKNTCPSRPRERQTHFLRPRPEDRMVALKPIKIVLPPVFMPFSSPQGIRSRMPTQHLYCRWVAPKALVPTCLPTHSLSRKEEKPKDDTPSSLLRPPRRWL
inactive: [1] -0.144 | [2] -0.046 | [3] 0.06 | [5] -0.081

NOCT (UniProt Q9UK39)
inactive: [4] 0.021

MYO10 (UniProt Q9HD67)
inactive: [1] -0.122 | [2] 0.104 | [3] 0.165 | [5] 0.024

PAGE2B (UniProt Q5JRK9)
Sequence of UniProt Q5JRK9 (Q5JRK9 whole entry, looked up): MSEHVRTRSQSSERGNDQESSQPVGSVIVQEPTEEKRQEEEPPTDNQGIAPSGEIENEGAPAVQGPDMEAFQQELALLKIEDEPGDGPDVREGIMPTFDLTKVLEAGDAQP
inactive: [3] -0.031 | [4] -0.072 | [5] 0.182

NPLOC4 (UniProt I3L3I1)
inactive: [1] -0.041 | [2] 0.2 | [4] -0.101

PARD3B (UniProt Q8TEW8)
inactive: [4] 0.138 | [5] -0.085

P2RY1 (UniProt P47900)
inactive: [1] -0.153 | [2] 0.163 | [4] -0.047 | [5] -0.022

MRPL53 (UniProt Q96EL3)
inactive: [1] -0.056 | [2] -0.102 | [3] 0.079 | [4] -0.026 | [5] -0.093

NFATC1 (UniProt O95644)
Sequence of UniProt O95644 (O95644 whole entry, looked up): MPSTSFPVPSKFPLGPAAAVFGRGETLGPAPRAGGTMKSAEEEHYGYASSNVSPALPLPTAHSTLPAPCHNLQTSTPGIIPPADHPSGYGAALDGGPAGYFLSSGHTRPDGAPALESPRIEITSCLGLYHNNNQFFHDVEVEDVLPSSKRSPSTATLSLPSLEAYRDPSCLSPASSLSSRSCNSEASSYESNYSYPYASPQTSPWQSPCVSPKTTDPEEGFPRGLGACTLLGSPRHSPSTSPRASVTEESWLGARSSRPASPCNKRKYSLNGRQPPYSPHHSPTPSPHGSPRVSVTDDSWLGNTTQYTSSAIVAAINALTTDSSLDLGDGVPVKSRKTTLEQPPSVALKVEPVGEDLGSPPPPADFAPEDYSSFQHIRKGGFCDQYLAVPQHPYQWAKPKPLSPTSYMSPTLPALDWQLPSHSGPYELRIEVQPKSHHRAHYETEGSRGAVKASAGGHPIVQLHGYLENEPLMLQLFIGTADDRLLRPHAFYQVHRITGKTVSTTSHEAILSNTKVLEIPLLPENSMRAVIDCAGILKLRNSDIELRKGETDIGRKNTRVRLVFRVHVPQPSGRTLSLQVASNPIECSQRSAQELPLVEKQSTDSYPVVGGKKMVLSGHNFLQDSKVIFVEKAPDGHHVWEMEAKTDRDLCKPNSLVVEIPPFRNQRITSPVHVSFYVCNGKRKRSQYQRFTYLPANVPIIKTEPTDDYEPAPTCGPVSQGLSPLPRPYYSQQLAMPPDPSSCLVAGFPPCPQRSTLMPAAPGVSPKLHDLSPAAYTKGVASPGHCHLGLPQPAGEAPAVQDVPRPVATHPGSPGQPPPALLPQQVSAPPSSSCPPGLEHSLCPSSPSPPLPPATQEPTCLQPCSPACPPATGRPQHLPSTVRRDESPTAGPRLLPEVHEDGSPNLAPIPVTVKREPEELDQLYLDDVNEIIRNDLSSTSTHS
inactive: [1] -0.006 | [2] 0.047 | [3] -0.017 | [4] 0.003 | [5] -0.127

NCAPH (UniProt Q15003)
inactive: [1] -0.025 | [2] 0.015 | [3] 0.021 | [4] -0.023 | [5] 0.024

NUB1 (UniProt Q9Y5A7)
inactive: [1] -0.011 | [2] 0.029 | [3] 0.025 | [4] 0.013 | [5] 0.039

NT5DC2 isoform 2 (UniProt Q9H857)
inactive: [1] 0.021 | [2] -0.026 | [3] 0.009 | [4] 0.051 | [5] -0.022

NRIP1 (UniProt P48552)
inactive: [1] 0.058 | [2] 0.112 | [4] -0.071 | [5] -0.069

MYLK (UniProt Q15746)
inactive: [1] -0.038 | [2] -0.161 | [3] -0.008 | [5] 0.123

MXRA7 (UniProt P84157)
inactive: [3] -0.05 | [4] -0.106 | [5] -0.062

NEK9 (UniProt Q8TD19)
Sequence of UniProt Q8TD19 (Q8TD19 whole entry, looked up): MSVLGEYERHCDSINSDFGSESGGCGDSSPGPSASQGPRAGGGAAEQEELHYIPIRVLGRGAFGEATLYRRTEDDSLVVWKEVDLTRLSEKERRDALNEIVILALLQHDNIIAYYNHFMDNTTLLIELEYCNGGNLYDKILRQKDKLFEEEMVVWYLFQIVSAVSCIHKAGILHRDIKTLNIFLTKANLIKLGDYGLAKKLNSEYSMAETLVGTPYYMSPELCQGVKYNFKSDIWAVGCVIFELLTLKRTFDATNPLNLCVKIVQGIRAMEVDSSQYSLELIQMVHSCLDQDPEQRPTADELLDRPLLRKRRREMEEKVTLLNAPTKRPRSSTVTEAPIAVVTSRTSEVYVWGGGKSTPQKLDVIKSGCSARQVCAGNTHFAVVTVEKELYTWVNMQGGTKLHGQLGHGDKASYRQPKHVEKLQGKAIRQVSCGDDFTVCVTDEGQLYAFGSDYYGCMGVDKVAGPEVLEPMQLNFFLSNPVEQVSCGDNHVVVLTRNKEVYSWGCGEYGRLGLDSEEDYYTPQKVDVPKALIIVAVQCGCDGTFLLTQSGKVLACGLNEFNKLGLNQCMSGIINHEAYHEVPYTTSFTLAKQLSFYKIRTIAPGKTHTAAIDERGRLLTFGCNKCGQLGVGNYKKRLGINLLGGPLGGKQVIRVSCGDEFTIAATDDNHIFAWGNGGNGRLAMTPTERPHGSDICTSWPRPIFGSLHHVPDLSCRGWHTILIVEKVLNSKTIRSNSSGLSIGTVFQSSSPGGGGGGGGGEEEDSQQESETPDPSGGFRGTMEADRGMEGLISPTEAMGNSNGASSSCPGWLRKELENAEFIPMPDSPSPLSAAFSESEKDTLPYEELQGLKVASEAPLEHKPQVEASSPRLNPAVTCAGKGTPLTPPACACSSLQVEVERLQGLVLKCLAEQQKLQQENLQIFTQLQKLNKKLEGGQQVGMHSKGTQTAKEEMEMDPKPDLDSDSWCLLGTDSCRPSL
inactive: [1] -0.002 | [2] 0.002 | [3] -0.033 | [4] 0.017 | [5] -0.032

MYO9A isoform 4 (UniProt B2RTY4)
inactive: [1] -0.124 | [2] -0.047 | [3] 0.094 | [4] -0.027 | [5] -0.02

NUMB isoform 2 (UniProt P49757)
inactive: [4] -0.207

NSL1 (UniProt Q96IY1)
inactive: [1] 0.028 | [2] 0.012 | [3] -0.001 | [4] 0.053 | [5] -0.014

MT-ND1 (UniProt P03886)
inactive: [1] -0.057 | [2] -0.098 | [3] -0.055 | [4] -0.077 | [5] -0.039

NFIC (UniProt P08651)
Sequence of UniProt P08651 (P08651 whole entry, looked up): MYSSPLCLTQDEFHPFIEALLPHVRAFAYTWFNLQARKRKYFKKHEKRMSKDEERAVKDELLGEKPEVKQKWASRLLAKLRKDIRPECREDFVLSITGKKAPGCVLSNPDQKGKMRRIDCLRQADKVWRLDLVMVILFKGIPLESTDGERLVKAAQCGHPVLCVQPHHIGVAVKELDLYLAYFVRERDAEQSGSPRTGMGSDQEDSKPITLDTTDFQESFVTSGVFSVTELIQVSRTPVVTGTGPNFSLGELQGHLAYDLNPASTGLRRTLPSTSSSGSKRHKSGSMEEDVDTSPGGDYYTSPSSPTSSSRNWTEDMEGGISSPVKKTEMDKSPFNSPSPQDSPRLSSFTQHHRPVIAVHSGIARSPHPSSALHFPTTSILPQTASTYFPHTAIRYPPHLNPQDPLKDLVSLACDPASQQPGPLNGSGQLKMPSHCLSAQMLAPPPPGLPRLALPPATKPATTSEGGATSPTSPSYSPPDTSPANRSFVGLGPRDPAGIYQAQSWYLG
inactive: [1] 0.023 | [2] 0.018 | [3] -0.056 | [4] 0.052 | [5] -0.177

MYBL2 (UniProt P10244)
inactive: [3] -0.01 | [4] 0.047
active: [5] 0.326

PANK2 (UniProt Q9BZ23)
Sequence of UniProt Q9BZ23 (Q9BZ23 whole entry, looked up): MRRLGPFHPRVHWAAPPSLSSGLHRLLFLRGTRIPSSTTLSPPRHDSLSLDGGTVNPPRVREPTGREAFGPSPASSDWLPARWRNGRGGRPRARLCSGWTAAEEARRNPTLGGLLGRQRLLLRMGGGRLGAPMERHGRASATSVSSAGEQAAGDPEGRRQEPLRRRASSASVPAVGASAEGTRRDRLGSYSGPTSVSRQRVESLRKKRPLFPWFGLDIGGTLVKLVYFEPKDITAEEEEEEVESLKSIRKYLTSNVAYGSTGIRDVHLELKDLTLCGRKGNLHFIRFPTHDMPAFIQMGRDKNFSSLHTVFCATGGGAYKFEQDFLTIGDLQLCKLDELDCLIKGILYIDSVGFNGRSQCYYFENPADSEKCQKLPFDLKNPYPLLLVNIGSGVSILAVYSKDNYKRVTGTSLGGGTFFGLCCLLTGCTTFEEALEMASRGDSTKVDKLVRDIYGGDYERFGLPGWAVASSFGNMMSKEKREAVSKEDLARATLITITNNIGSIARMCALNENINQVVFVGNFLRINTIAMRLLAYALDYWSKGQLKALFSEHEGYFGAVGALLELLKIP
inactive: [1] 0.024 | [2] 0.081 | [3] -0.021 | [4] 0.019 | [5] -0.077

NUP133 (UniProt Q8WUM0)
inactive: [1] 0.05 | [2] 0.046 | [3] 0.014 | [4] 0.025 | [5] -0.052

PAPOLG (UniProt Q9BWT3)
inactive: [3] 0.064 | [4] 0.074 | [5] -0.107

NR2F2 (UniProt P24468)
inactive: [1] -0.082 | [2] -0.117 | [4] -0.008 | [5] 0.082

ORC3 (UniProt Q9UBD5)
inactive: [5] -0.276

NUDT6 (UniProt P53370)
inactive: [3] -0.222 | [4] 0.009

MT-ATP8 (UniProt P03928)
inactive: [1] -0.057 | [2] 0.052 | [3] 0.082 | [5] 0.104

NNT (UniProt Q13423)
inactive: [1] -0.005 | [2] 0.052 | [3] 0 | [4] 0.015 | [5] 0.034

OSBP2 (UniProt Q969R2)
Sequence of UniProt Q969R2 (Q969R2 whole entry, looked up): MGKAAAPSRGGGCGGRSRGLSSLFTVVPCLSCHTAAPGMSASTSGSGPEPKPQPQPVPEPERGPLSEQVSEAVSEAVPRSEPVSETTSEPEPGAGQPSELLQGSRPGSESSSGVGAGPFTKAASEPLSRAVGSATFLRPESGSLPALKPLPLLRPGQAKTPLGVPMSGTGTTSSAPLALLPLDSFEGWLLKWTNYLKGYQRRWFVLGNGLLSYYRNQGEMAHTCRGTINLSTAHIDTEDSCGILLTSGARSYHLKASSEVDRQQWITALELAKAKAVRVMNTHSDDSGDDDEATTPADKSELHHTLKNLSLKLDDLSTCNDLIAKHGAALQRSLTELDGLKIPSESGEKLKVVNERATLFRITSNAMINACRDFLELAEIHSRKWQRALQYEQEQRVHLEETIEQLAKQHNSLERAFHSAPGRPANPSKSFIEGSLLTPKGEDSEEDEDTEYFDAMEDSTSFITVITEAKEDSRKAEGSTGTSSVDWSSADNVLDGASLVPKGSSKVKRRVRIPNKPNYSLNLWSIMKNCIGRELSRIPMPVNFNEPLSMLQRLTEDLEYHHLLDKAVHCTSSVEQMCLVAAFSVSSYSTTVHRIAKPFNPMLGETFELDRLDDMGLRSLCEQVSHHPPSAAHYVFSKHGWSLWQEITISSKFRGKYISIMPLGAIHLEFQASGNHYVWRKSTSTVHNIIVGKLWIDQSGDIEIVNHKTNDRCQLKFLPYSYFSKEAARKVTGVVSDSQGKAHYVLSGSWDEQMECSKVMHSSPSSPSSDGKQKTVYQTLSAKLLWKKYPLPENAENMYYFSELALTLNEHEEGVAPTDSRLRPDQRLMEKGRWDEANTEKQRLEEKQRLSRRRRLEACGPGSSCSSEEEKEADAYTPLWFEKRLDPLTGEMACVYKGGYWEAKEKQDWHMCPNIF
inactive: [1] 0.021 | [2] 0.046 | [3] 0.019 | [4] -0.095 | [5] -0.439

NELFA (UniProt Q9H3P2)
inactive: [1] -0.055 | [2] 0.033 | [3] -0.022 | [4] -0.037 | [5] 0.054

PAGE4 (UniProt O60829)
inactive: [1] 0.024 | [2] -0.11 | [4] -0.143 | [5] 0.118

NUDT4 (UniProt Q9NZJ9)
inactive: [1] 0.037 | [2] -0.025 | [3] 0.004 | [4] 0.075 | [5] 0.242

OSBPL1A (UniProt Q9BXW6)
inactive: [1] -0.089 | [2] 0.007 | [4] -0.144 | [5] -0.084
